# Laboratory results from PubChem BioAssay.
# Values joined by “and” are separate entries in the source; they are usually repeats but may differ in a detail not shown here. Equal values may be shown once. Results filed as inconclusive are left out. Active and inactive are the calls of the source.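 Rule for the calls, unless noted: active = normalized viability below 100% at a tested concentration; inactive = the rest.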
# Experiments:
# [1] = Wnt pathway potentiators raising nuclear beta-catenin – imaging, WNT3A-conditioned medium, mouse C2C12, NPC library, primary screen (AID 1117326; in the data active = nuclear beta-catenin stimulation mostly above about 4.2%, no sharp cut-off; inactive = mostly below about 10%); details: stronger effect = higher value
# [2] = stimulators of insulin release from INS-1E, primary screen, cell-based, 5 mM glucose, NPC library (AID 1117329;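 active = compound raises insulin release from rat beta cells at 5 mM glucose, no numeric limit stated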); details: rat INS-1E insulin secretion, at 10 µM, stronger effect = higher value
# [3] = growth inhibition of GSK3B-pretreated HCT116 cells – cell-based, CellTiter-Glo, 0.2 to 20 µM (AID 1117336;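 active = compounds lowering colon cancer cell viability after pretreatment blocking the GSK3B kinase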); details: HCT116 viability after GSK3B inhibitor, at 20 µM, stronger effect = higher value
# [4] = inhibition of endothelial tube formation, primary screen, imaging, VEGF stimulated, CD31 staining, tube area, NPC library (AID 1117340;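 active = compound that reduces growth-factor-driven endothelial tube area in a mixed cell culture, no cutoff stated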); details: VEGF-stimulated ADSC/ECFC co-culture, at 10 µM, stronger effect = higher value
# [5] = GLP1 release stimulators, primary, NCI-H716, NPC library (AID 1117341;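 active = compound raises GLP1 secretion from the human gut endocrine cells, with no numeric limit stated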); details: NCI-H716 cells, at 10 µM, stronger effect = higher value
# [6] = HCT116 colon cancer cell growth inhibition, primary screen, CellTiter-Glo luminescence, NPC library (AID 1117342;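 active = compounds that lower survival of HCT116 colon cancer cells in the luminescence readout, no numeric limit stated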); details: at 20 µM (top of the series)
# [7] = reduced SW480 viability measured with CellTiter-Glo, NPC library, primary (AID 1117343;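 active = compounds that lower viability of the colon cancer cells in the luminescence readout, with no numeric limit stated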); details: CellTiter-Glo luminescence; at 20 µM (top of the series) unless noted
# [8] = NPC library primary testing for decreased DLD-1 cell viability via CellTiter-Glo (AID 1117346;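 active = compounds that lower survival of DLD-1 colon cancer cells in the luminescence readout, no cutoff given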); details: DLD-1 viability, CellTiter-Glo luminescence; at 20 µM (top of the series)
# [9] = test system: Aerobactin synthetase IucA (Klebsiella pneumoniae); test: inhibition of K. pneumoniae IucA enzyme – biochemical, Tocris library, absorbance (AID 1345561; call rule not given here;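 note: 100% = enzyme without compound and 0% = no enzyme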); details: purified IucA enzyme assay, absorbance (OD) read-out; stronger effect = lower value;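 tested at 8 µM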
# [10] = viability loss in pontine glioma line – cell-based, SU-DIPG-XVII, MIPE5.0, CellTiter-Glo, qHTS, dose response (AID 1347060; cut-off not given, nearly all actives have AC50 up to about 26 µM); details: CellTiter-Glo ATP luminescence
# [11] = viability loss in pontine glioma line – cell-based, SU-DIPG-XIII, MIPE4.0, CellTiter-Glo, qHTS, dose response (AID 1347061; cut-off not given, nearly all actives have AC50 up to about 37 µM;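 note: cells exposed to compound for 48 hours before readout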); details: CellTiter-Glo ATP luminescence
# [12] = growth inhibition of DIPG cells – cell-based, MIPE4.0 library, CellTiter-Glo luminescence, qHTS (AID 1347066; cut-off not given, nearly all actives have AC50 up to about 30 µM;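 note: cells exposed to compound for 48 hours before readout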); details: SU-DIPG-VI viability, CellTiter-Glo ATP luminescence
# [13] = growth inhibition of DIPG cells – cell-based, MIPE5.0 library, qHTS (AID 1347068; cut-off not given, nearly all actives have IC50 up to about 30 µM); details: SU-DIPG-XXV viability
# [14] = viability loss with induced miR-34 in A549 – imaging, A549 dox-inducible miR-34, nuclei and caspase counts, primary screen (AID 1347080;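 active = compounds whose cell count with miR-34 switched on is under 0.7 times the count with it off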); details: A549 miR-34 inducible, Hoechst nuclei count, 48 h
# [15] = drug combination growth inhibition, ovarian cancer – cell-based, oncology-focused library, rucaparib conditional, profiling panel (AID 1508598); details: patient-derived ovarian cancer cells, CellTiter-Glo viability, 144 h, stronger effect = lower value
# [16] = galactose survival enhancers in mitochondrial complex I cybrids – cell-based, galactose medium, ATP luminescence, primary screen (AID 1645843;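 active = z-score of at least 1.8 in each of two replicates, scored against plate mean and spread of sample wells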;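 note: positive z means more ATP and so rescue of galactose-driven cybrid death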); details: complex I mutant cybrid cells, 72 h, stronger effect = higher value
# [17] = P. berghei load reduction in hepatocytes – cell-based, HepG2, luciferase luminescence, HepG2 viability, primary screen (AID 624349; in the data active = parasite load remaining mostly below about 12%, no sharp cut-off; inactive = mostly above about 10%;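 note: 100% = mean of DMSO negative control wells on the same plate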); details: P. berghei liver stage in HepG2, luciferase luminescence, concentration not given here; parasite load remaining: stronger effect = lower value; viability: measured here: HepG2 viability without parasites
# [18] = EMT-state selective cytotoxicity in co-culture – imaging, PC-3E GFP, TEM4-18 mCherry, primary screen (AID 1345086;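 active = compounds killing one labelled cell type while sparing the other, by normalised counts and ratio limits, not self-fluorescent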;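 for all read-outs here: cells exposed to compound for 72 h before imaging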;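 for red/green cell ratio (normalised): normalised mesenchymal count divided by normalised epithelial count so high means epithelial killing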); details: PC-3E GFP / TEM4-18 mCherry co-culture, imaging cell counts, at 1 µM; for red/green cell ratio (normalised): actives lie on both sides, counts scaled to control wells, 1 = unselective
# [19] = molecular target: NAD(+) hydrolase SARM1 (Homo sapiens) (UniProt Q6SZW1); test: blocking NAD cleavage by SARM1 SAM-TIR – cell lysate, NAD-Glo luminescence (AID 1508614;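 active = compound whose remaining NAD level is above about 45 nM, limit read from the data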;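 note: higher remaining NAD means stronger inhibition of SARM1 NADase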); details: SAM-TIR HEK293T lysate NADase, at 1 µM, stronger effect = higher value
# Chain of NAD(+) hydrolase SARM1 (Homo sapiens) (Q6SZW1 whole entry, looked up): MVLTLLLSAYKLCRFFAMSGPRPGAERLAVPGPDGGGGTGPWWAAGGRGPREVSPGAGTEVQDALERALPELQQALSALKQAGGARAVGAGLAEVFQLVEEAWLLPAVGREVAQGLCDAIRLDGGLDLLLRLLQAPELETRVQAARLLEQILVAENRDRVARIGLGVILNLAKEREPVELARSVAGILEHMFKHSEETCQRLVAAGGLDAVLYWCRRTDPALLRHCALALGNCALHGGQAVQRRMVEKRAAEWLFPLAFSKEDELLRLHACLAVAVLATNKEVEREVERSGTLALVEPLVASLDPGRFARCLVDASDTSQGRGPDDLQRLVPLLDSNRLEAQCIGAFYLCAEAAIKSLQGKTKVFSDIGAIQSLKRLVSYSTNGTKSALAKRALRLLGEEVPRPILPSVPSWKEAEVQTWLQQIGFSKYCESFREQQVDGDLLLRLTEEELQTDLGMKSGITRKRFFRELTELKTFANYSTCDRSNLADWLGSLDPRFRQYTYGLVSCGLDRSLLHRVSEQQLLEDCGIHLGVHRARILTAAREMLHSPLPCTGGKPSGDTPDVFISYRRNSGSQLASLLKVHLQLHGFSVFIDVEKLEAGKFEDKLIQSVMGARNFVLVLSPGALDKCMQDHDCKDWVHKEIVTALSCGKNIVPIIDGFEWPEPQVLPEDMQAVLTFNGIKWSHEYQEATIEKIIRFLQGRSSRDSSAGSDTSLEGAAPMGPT
# [20] = stronger effect = lower value, cell number ratio, induced over uninduced
# [21] = measured here: relative caspase fold change +Dox/-Dox
# [22] = measured here: total cells with miR-34 induction, stronger effect = lower value
# [23] = measured here: total cells without miR-34 induction
# [24] = measured here: epithelial PC-3E GFP cell survival
# [25] = measured here: mesenchymal TEM4-18 mCherry cell survival
smiles,measurement,setting,value
Nc1ncn([C@H]2C[C@H](O)[C@@H](CO)O2)c(=O)n1,nuclear beta-catenin stimulation,[1]; at 10 µM,7.2% (inactive)
same,nuclear beta-catenin stimulation,"[1]; stimulation, at 2 µM",4.5%
same,insulin secretion stimulation,[2],-1.2% (inactive)
same,viability decrease,[3],33.4% (inactive)
same,tube area decrease,[4],58.1% (active)
same,GLP1 secretion stimulation,[5],1.6% (inactive)
same,inhibition of viability,[6],31.2% (inactive)
same,viability decrease (inhibition),[7],53.8% (active)
same,viability decrease (inhibition),[8],18.9% (inactive)
same,remaining activity,[9],97% (inactive)
same,outcome,[10],inactive
same,outcome,[11],inactive
same,outcome,[12],inactive
same,outcome,[13],inactive
same,fold change,[14]; [20],0.823 (inactive)
same,fold change,[14]; [21],1.99
same,cell count,[14]; [22],8200
same,cell count,[14]; [23],9960
same,viability,"[15]; at 0.000305 µM, OCI-C5x cells, with rucaparib 10 µM, 100% = cells with rucaparib alone",122% (inactive)
same,viability,"[15]; at 0.000305 µM, OCI-C5x cells, without rucaparib",112% (inactive)
same,viability,"[15]; at 0.000305 µM, OCI-P5x cells, with rucaparib 20 µM, 100% = cells with rucaparib alone",104% (inactive)
same,viability,"[15]; at 0.000305 µM, OCI-P5x cells, without rucaparib",112% (inactive)
same,viability,"[15]; at 0.00122 µM, OCI-C5x cells, with rucaparib 10 µM, 100% = cells with rucaparib alone",111% (inactive)
same,viability,"[15]; at 0.00122 µM, OCI-C5x cells, without rucaparib",107% (inactive)
same,viability,"[15]; at 0.00122 µM, OCI-P5x cells, with rucaparib 20 µM, 100% = cells with rucaparib alone",111% (inactive)
same,viability,"[15]; at 0.00122 µM, OCI-P5x cells, without rucaparib",103% (inactive)
same,viability,"[15]; at 0.00488 µM, OCI-C5x cells, with rucaparib 10 µM, 100% = cells with rucaparib alone",113% (inactive)
same,viability,"[15]; at 0.00488 µM, OCI-C5x cells, without rucaparib",112% (inactive)
same,viability,"[15]; at 0.00488 µM, OCI-P5x cells, with rucaparib 20 µM, 100% = cells with rucaparib alone",99.8% (active)
same,viability,"[15]; at 0.00488 µM, OCI-P5x cells, without rucaparib",95.8% (active)
same,viability,"[15]; at 0.0195 µM, OCI-C5x cells, with rucaparib 10 µM, 100% = cells with rucaparib alone",103% (inactive)
same,viability,"[15]; at 0.0195 µM, OCI-C5x cells, without rucaparib",108% (inactive)
same,viability,"[15]; at 0.0195 µM, OCI-P5x cells, with rucaparib 20 µM, 100% = cells with rucaparib alone",82.8% (active)
same,viability,"[15]; at 0.0195 µM, OCI-P5x cells, without rucaparib",95.2% (active)
same,viability,"[15]; at 0.0781 µM, OCI-C5x cells, with rucaparib 10 µM, 100% = cells with rucaparib alone",101% (inactive)
same,viability,"[15]; at 0.0781 µM, OCI-C5x cells, without rucaparib",107% (inactive)
same,viability,"[15]; at 0.0781 µM, OCI-P5x cells, with rucaparib 20 µM, 100% = cells with rucaparib alone",96.6% (active)
same,viability,"[15]; at 0.0781 µM, OCI-P5x cells, without rucaparib",88.3% (active)
same,viability,"[15]; at 0.313 µM, OCI-C5x cells, with rucaparib 10 µM, 100% = cells with rucaparib alone",85.8% (active)
same,viability,"[15]; at 0.313 µM, OCI-C5x cells, without rucaparib",88.1% (active)
same,viability,"[15]; at 0.313 µM, OCI-P5x cells, with rucaparib 20 µM, 100% = cells with rucaparib alone",84.8% (active)
same,viability,"[15]; at 0.313 µM, OCI-P5x cells, without rucaparib",68.4% (active)
same,viability,"[15]; at 1.25 µM, OCI-C5x cells, with rucaparib 10 µM, 100% = cells with rucaparib alone",80.4% (active)
same,viability,"[15]; at 1.25 µM, OCI-C5x cells, without rucaparib",80% (active)
same,viability,"[15]; at 1.25 µM, OCI-P5x cells, with rucaparib 20 µM, 100% = cells with rucaparib alone",68.8% (active)
same,viability,"[15]; at 1.25 µM, OCI-P5x cells, without rucaparib",61.9% (active)
same,viability,"[15]; at 5 µM, OCI-C5x cells, with rucaparib 10 µM, 100% = cells with rucaparib alone",49.1% (active)
same,viability,"[15]; at 5 µM, OCI-C5x cells, without rucaparib",63.2% (active)
same,viability,"[15]; at 5 µM, OCI-P5x cells, with rucaparib 20 µM, 100% = cells with rucaparib alone",57.9% (active)
same,viability,"[15]; at 5 µM, OCI-P5x cells, without rucaparib",46.9% (active)
same,z-score,[16],0.69 (inactive)
CCN(CC)CCOc1ccc2c(c1)C(=O)c1cc(OCCN(CC)CC)ccc1-2,parasite load remaining,[17],151% (inactive) and 24.6% (inactive)
same,viability,[17],84.5% and 89%
same,nuclear beta-catenin stimulation,[1]; at 10 µM,8.6% (inactive)
same,nuclear beta-catenin stimulation,"[1]; stimulation, at 2 µM",0.3%
same,insulin secretion stimulation,[2],3.7% (inactive)
same,viability decrease,[3],-16.4% (inactive)
same,tube area decrease,[4],13% (inactive)
same,GLP1 secretion stimulation,[5],3.6% (inactive)
same,inhibition of viability,[6],52.8% (active)
same,viability decrease (inhibition),[7],95.3% (active)
same,viability decrease (inhibition),[8],38.8% (inactive)
same,red/green cell ratio (normalised),[18],1.18 (inactive)
same,normalised cell number,[18]; [24],0.79
same,normalised cell number,[18]; [25],0.93
same,fold change,[14]; [20],0.841 (inactive)
same,fold change,[14]; [21],3.57
same,cell count,[14]; [22],9990
same,cell count,[14]; [23],11900
same,remaining NAD,[19],10 nM (inactive)
CC(=O)N(CC(O)CO)c1c(I)c(C(=O)NCCO)c(I)c(C(=O)NCC(O)CO)c1I (configuration not stated),nuclear beta-catenin stimulation,[1]; at 10 µM,9.8% (inactive)
same,nuclear beta-catenin stimulation,"[1]; stimulation, at 2 µM",0.7%
same,insulin secretion stimulation,[2],0.3% (inactive)
same,viability decrease,[3],-3.3% (inactive)
same,tube area decrease,[4],1.4% (inactive)
same,GLP1 secretion stimulation,[5],2.4% (inactive)
same,inhibition of viability,[6],-3.1% (inactive)
same,viability decrease (inhibition),[7],-2.5% (active)
same,viability decrease (inhibition),[8],0.4% (inactive)
same,red/green cell ratio (normalised),[18],0.83 (inactive)
same,normalised cell number,[18]; [24],1.22
same,normalised cell number,[18]; [25],1.02
same,fold change,[14]; [20],0.937 (inactive)
same,fold change,[14]; [21],0.945
same,cell count,[14]; [22],9070
same,cell count,[14]; [23],9680
same,remaining NAD,[19],10 nM (inactive)
